Screening data: PubChem BioAssay, National Center for Advancing Translational Sciences (NCATS)
D1 antag – antagonists of human D1 dopamine receptor | P21728 | HEK293 TREx D1 cells, calcium flux, dopamine EC80; stronger effect = lower value | activity change, negative = inhibition, % at 10 µM | 360,000 tested, 3.2% active | AID 504652; in the data active = activity change below about -30%; also: % is scaled to controls: 0 for no effect and ±100 for the full control effect
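Compound effects on dopamine-evoked calcium signalling were measured in tetracycline-induced HEK293 Trex D1 cells. Dopamine at EC80 followed a 180 s compound pre-read, and fluorescence was tracked kinetically for 180 s more.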
TRHR ag – TRH receptor (human) agonism; TRHR cells, calcium flux fluo-8, FDSS agonist mode; activation, % at 2 µM; 360,000 tested, 0.18% active; AID 493084; also: 0% is about no effect
Target sequence (P34981 whole entry, looked up): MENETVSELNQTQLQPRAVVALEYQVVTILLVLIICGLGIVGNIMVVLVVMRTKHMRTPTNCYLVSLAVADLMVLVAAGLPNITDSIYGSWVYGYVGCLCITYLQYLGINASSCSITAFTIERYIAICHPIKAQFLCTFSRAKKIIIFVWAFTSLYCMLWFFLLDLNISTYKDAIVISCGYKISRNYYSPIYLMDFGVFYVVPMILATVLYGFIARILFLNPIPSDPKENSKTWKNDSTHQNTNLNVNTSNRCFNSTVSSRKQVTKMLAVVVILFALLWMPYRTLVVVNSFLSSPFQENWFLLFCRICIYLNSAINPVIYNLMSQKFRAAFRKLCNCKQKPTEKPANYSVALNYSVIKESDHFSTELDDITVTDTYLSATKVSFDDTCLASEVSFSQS
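TRHR-expressing cells loaded with fluo-8 calcium dye; 23 nL library compound pin-transferred, kinetic FDSS fluorescence (Ex 480/Em 530) recorded about 180 s for agonist-induced calcium release, before a 10 nM TRH EC20 addition for potentiator mode.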
D1 agonist – agonists of human D1 dopamine receptor; P21728; HEK293 T-REx D1 cells, calcium flux, agonist mode; 360,000 tested, 1% active; activation, % at 2 µM; also: 0% is about no effect
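Tetracycline-induced HEK293 TREx D1 cells, force-coupled to calcium signalling, were dye-loaded with a no-wash calcium kit. Compound was pin-added after a 10 s baseline. Fluorescence was read kinetically at 1 cycle/s for 180 s, with calcium rises flagged as agonism.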
TRHR enhancer – TRH receptor (human) allosteric enhancement; P34981; TRHR cells, fluo-8 calcium fluorescence, EC20 TRH enhancement; enhancement, % at 2 µM; 360,000 tested, 0.66% active; in the data active = enhancement above about 30%; also: 0% is about no effect
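TRHR-expressing cells loaded with fluo-8 calcium dye were read kinetically (ex 480/em 530) during compound addition, then stimulated with an EC20 of TRH (10 nM final). Enhancement of the Gq-mediated intracellular calcium response was scored.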
D1 potentiator – potentiators of human D1 dopamine receptor | HEK293 TREx D1 cells, calcium flux, dopamine EC20 potentiation | potentiation, % at 10 µM | 360,000 tested, 0.036% active | AID 504651; in the data active = potentiation above about 30%; also: 0% is about no effect
* = called active by the depositor; nt = not tested or not shown; ! = not confirmed by another sample. Hits are enriched below; roughly 4.6% of the tested compounds scored in any of these assays. Rule as the data show it, unless noted: active = activation above about 30%; inactive = the rest.

SMILES	D1 antag	TRHR ag	D1 agonist	TRHR enhancer	D1 potentiator
Cc1ccc(-c2ccc(S(=O)(=O)NCC3CCCO3)cc2)cc1 (configuration not stated)	-32*	-1	8	-2	-6
O=C(NC1CCCCCC1)c1ccc2c(c1)sc1nc(-c3ccc(F)cc3)cn12	-16	0	-1	0	-1
Cc1ccc(S(=O)(=O)/C(C#N)=C/c2c(N3CCC(C(N)=O)CC3)nc3c(C)cccn3c2=O)cc1	-47*	0	11	-2	-2
COc1ccccc1NC(=O)C1=C(C)Nc2ncnn2C1c1cccn1C (configuration not stated)	12	0	3	-1	-3
CCCCCCn1c(=O)[nH]c2nc3cc(N)c(C)cc3nc2c1=O	-6	-1	295*	23	-1
CCCCN(Cc1ccccc1)S(=O)(=O)c1ccc2c(c1)CCN2C(=O)C1CCC1	-2	3	18	4	1
COc1cc(OC)c(NC(=O)N2CCc3cc(OC)c(OC)cc3C2CC(=O)O)cc1Cl (configuration not stated)	-5	0	0	-1	4
Cc1csc2ncnc(NC3CCN(Cc4ccccc4)CC3)c12	-33*	0	22	2	-10
Cc1ccccc1-c1noc(-c2cc3ccccc3oc2=O)n1	-3	0	2	-1	-3
COc1ccc(NC(=O)c2c(N)c(C(=O)c3ccc(C)cc3)n3ccccc23)cc1OC	-13	-1	1	-8	-2
Cc1cccc(Oc2ccc(NC(=O)C3=CC=CN4CCS(=O)(=O)N=C34)cc2)c1	-36*	0	13	-4	-9
Cn1c(SCc2c(F)cccc2Cl)nc2c(c1=O)SCC2	-31*	-1	2	-8	-8
O=C(c1cc([N+](=O)[O-])ccc1Cl)N1c2ccccc2Sc2ccccc21	-37*	0	3	1	-7
CCOc1ccc(-c2nc3c(c(SCC(=O)N4CCCCC4)n2)Cc2cc(C)ccc2O3)cc1	-6	1	0	3	1
COc1ccc(N(Cc2ccccc2)C(=O)CSc2nnc(Cn3nnc4ccccc43)o2)cc1	10	1	4	17	3
COc1ccc(C(OCC(O)CNCCc2ccc(S(N)(=O)=O)cc2)c2ccc(OC)cc2)cc1 (configuration not stated)	16	3	10	-4	4
O=C(O)CCc1cc(F)c(S(=O)(=O)N2CCN(S(=O)(=O)c3ccc4c(c3)OCCO4)CC2)cc1F	12	-2	1	10	2
Cc1cc(O)c2c(C)c(CC(=O)NCc3ccccc3Cl)c(=O)oc2c1	-35*	0	1	0	-3
O=C1c2ccccc2-c2onc3c(Br)cc(NC4CCCCC4)c1c23	-2	6	39*	0	-3
Cc1ccc(C(=O)NCc2ccc3c(c2)CCO3)cc1C	-48*	0	3	-5	-3
O=C(CCC1N=C2c3ccccc3N=C(SCc3ccc(Cl)cc3)N2C1=O)N1CCN(c2ccccc2)CC1 (configuration not stated)	1	0	1	-5	2
O=C1C(C=NCCCN2CCOCC2)=C(O)c2ccccc21	-37*	0	2	1	-8
CCOC(=O)Cc1ccc(NC(=O)NCc2c(-n3cccc3)sc3c2CCCC3)cc1	-7	-1	0	2	0
CCOC(=O)CC(NC(=O)Cn1nnc(-c2ccc(C(F)(F)F)cc2)n1)c1ccc(OC)cc1 (configuration not stated)	-16	-1	17	-11	2
Cc1cn2c(=O)cc(COC(=O)c3cccc(NC(=O)C(C)Oc4ccccc4)c3)nc2s1 (configuration not stated)	1	0	2	3	0
SMILES	D1 antag	TRHR ag	D1 agonist	TRHR enhancer	D1 potentiator
COc1ccc(N/C(N)=N/c2nc(C)cc(=O)[nH]2)cc1	-37*	0	4	7	-2
CCN(CC)S(=O)(=O)c1ccc2c(c1)c(=O)c(C(=O)N1CCN(c3cc(Cl)ccc3C)CC1)cn2C	-1	0	-2	-18	5
O=C(COc1ccc(Br)cc1)Nc1ccncc1	-4	-1	11	3	-7
CC(=O)NN1C(=O)c2ccccc2NC1c1ccccc1O (configuration not stated)	29	0	2	33*	10
Cc1ccc(Cn2nnc(C(=O)Nc3cc(C)ccc3C)c2N)cc1	4	5	40*	-1	5
CCC(C)(C)n1nnnc1C(C(C)C)N(Cc1cccnc1)Cc1ccco1 (configuration not stated)	-44*	0	-1	21	3
Cc1ccccc1C1CCCN(C(=O)c2cc(COc3c(F)cccc3F)on2)C1 (configuration not stated)	-33*	3	16	-5	-6
COc1cc2[nH]cc(C(=O)NCCc3ccccc3)c(=O)c2cc1OC	-32*	-1	0	3	-8
CN(Cc1nccs1)C(=O)c1cc(COc2cccc3cnccc23)on1	-32*	0	16	-4	0
Cc1cccc(OCC(=O)Nc2ccc3nc(C)sc3c2)c1	-33*	0	9	10	-10
COc1cc(Cl)c(C)cc1NC(=O)COc1ccccc1[N+](=O)[O-]	0	0	-1	32*	-4
O=[N+]([O-])c1cccc(S(=O)(=O)N2CCCCC2)c1	41	0	1	3	-3
CCn1nc(C)c(CNC(=O)CCc2nnc(Cc3c[nH]c4ccccc34)o2)c1C	-49*	-1	2	-4	-8
CN(C)S(=O)(=O)c1cccc(NC(=O)c2cccc(S(=O)(=O)N3CCc4ccccc43)c2)c1	-57*	1	5	2	-5
COc1cccc(-c2nnc3sc(CN4CCCCC4)cn23)c1	13	0	1	-1	-4
O=C1NC(=S)/C(=C\c2ccc(-c3ccccc3Cl)o2)S1	-2	3	10	-1	-3
N#Cc1cc(S(=O)(=O)c2ccc(Cl)cc2)c(N)[nH]c1=O	-45*	-1	2	-6	-4
COc1ccc(-n2ncc(C(=O)N3CCN(c4cc(C)ccc4C)CC3)c2C2CCN(C(=O)OC(C)(C)C)CC2)cc1	-31*	1	1	3	-6
Nc1ccc(/C=C/C(=O)c2ccco2)cc1	7	21	72*	5	0
Cc1cc(C)c2nc(/N=C(\N)NC(=O)c3ccccc3)nc(C)c2c1	1	1	5	4	-7
Cn1ccc2cc(S(=O)(=O)N3CCC(C(=O)NCCc4ccccc4)CC3)ccc21	7	-1	1	-8	-2
CCCC(=O)Nc1cc(-c2nc3cccnc3s2)ccc1C	24	0	49*	15	-3
Cc1ccc(C)c(N2CCN(C(=O)C(CC(C)C)NS(=O)(=O)c3ccc4nc(C)sc4c3)CC2)c1 (configuration not stated)	-2	-1	6	4	0
